Activity calls are given as the source filed them. Unless noted, how the calls were made is not given here.
Key:
[1] = compounds binding Alexa647 anti-His antibody – biochemical, small-molecule microarray, 635 nm fluorescence, artefact control for SMM control protein annotation, primary screen (AID 1128); settings: higher = more signal;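 further: score merges feature fluorescence with signal-to-noise for each printed compound spot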
[2] = tested on: Human papillomavirus type 1a E7 protein (residues 1-88); assay: HPV1a E7 small-molecule binders, primary screen, biochemical, small-molecule microarray, residues 1-88, 635 nm (AID 1129); settings: small-molecule microarray binding, fluorescence 635 nm; higher = more signal
[3] = molecular target: Focal adhesion kinase 1 (Homo sapiens) (UniProt Q05397); assay: PTK2 protein binding on printed compound slides – biochemical, small-molecule microarray, 635/667 nm fluorescence, BSA, DTT, primary screen (AID 1130); settings: 635 nm fluorescence, higher = more signal;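 further: composite of spot emission at 667 nm and signal to noise over triplicate slides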
[4] = tested on: Fibrinogen (Alexa647-labelled); assay: Alexa647-fibrinogen binding to printed small molecules – biochemical, small-molecule microarray, 635/667 nm fluorescence, artefact control for SMM control-protein annotation, profiling panel (AID 1131); settings: fibrinogen-A647 binding fluorescence, higher = more signal;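 further: z-score merges 667 nm fluorescence with per-spot signal-to-noise over triplicate slides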
[5] = molecular target: Follistatin (Homo sapiens) (UniProt P19883); assay: FST protein binding to printed compounds – biochemical, small-molecule microarray, 635/667 nm fluorescence, primary screen (AID 1132); settings: 635 nm fluorescence, higher = more signal
[6] = molecular target: Fibroblast growth factor 2 (Homo sapiens) (UniProt P09038); assay: basic fibroblast growth factor binding to printed compounds – biochemical, small-molecule microarray, 635/667 nm fluorescence, primary screen (AID 1133); settings: FGF2, fluorescence 635/667, higher = more signal
[7] = JC-1 mitochondrial potential readout, lung cancer cells – cell-based, A549, JC-1 fluorescence, basal, 24 h, 100 nL, profiling panel (AID 1138); settings: higher = more signal;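 further: A549 lung adenocarcinoma cells under basal conditions with no added stimulus; test concentration not given here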
Lefty1 = Lefty1 protein binding to printed compounds – biochemical, small-molecule microarray, 635/667 nm fluorescence, primary screen (AID 1139); settings: fluorescence 635/667, higher = more signal
[8] = tested on: wheat germ agglutinin (Triticum aestivum), Alexa647-labelled; assay: Alexa647-WGA lectin binding to printed small molecules – biochemical, small-molecule microarray, 635/667 nm fluorescence, artefact control for SMM control-protein annotation, profiling panel (AID 1140); settings: WGA-A647 binding, 635 nm fluorescence, higher = more signal;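 further: score merges 667 nm feature emission with signal to noise over triplicate slides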
[9] = molecular target: Luciferin 4-monooxygenase (Photinus pyralis) (UniProt P08659); assay: inhibition of purified Photinus pyralis luciferase – biochemical, luminescence, purified enzyme, 2006 set, primary screen (AID 1141); settings: purified firefly luciferase, SteadyGlo luminescence, 30 min; higher = more signal, called active from +8 up or from −8 down;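 further: cell-free assay with purified firefly luciferase at 100 ng per well in PBS; test concentration not given here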
[10] = tested on: Wnt5a (protein binding on small-molecule microarray); assay: small molecules binding Wnt5a protein – biophysical, small-molecule microarray, 635/667 nm fluorescence, primary screen (AID 1142); settings: 635 nm fluorescence, higher = more signal;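 further: fluorescence read at 667 nm with signal to noise per printed feature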
[11] = ATP-based viability of Huh7 replicon cells – cell-based, CellTiter-Glo luminescence, basal, 48 h, cytotoxicity control for HCV replication inhibitor project, primary screen (AID 1143); settings: higher = more signal, called active from +8 up or from −8 down;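 further: Huh7 hepatoma cells carrying a hepatitis C replication reporter with no stimulus; test concentration not given here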
[12] = Pseudomonas biofilm growth suppression – PAO1 strain, BacTiter-Glo luminescence, LB-PBS, primary screen (AID 1144); settings: P. aeruginosa PAO1 biofilm, 12 h, higher = more signal
[13] = basal CRE-LacZ reporter activity in PC12 – cell-based, unstimulated, primary screen (AID 1145); settings: no forskolin, luminescence, 4.5 h, higher = more signal, called active from +8 up or from −8 down
[14] = forskolin-driven CRE-LacZ activity in PC12 – cell-based, CRE-LacZ reporter, forskolin-stimulated, primary screen (AID 1146); settings: luminescence, 4.5 h, higher = more signal, called active from +8 up or from −8 down;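 further: PC12 cells with 6xCRE LacZ reporter stimulated by forskolin 10 µM; beta-galactosidase reporter signal reflecting CREB driven transcription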
[15] = molecular target: Streptavidin (Streptomyces avidinii) (UniProt P22629); assay: compounds binding control protein streptavidin – biophysical, small-molecule microarray, 635/667 nm fluorescence, artefact control for SMM compound annotation, primary screen (AID 1147); settings: higher = more signal;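 further: signal reflects streptavidin binding to arrayed compounds as a control protein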
[16] = probe aInhba binding on compound microarray – biochemical, small-molecule microarray, 635/667 nm fluorescence, primary screen (AID 1148); settings: higher = more signal;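 further: score merges 667nm spot fluorescence with signal-to-noise for antibody binding to printed compounds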
Torsin-1A (Homo sapiens) [17] = molecular target: Torsin-1A (Homo sapiens) (UniProt O14656); assay: TOR1A wild-type binding on microarray – cell lysate, small-molecule microarray, lysate, 635/667 nm, primary screen (AID 1149); settings: COS7 hTOR1A-WT lysate, 635 nm fluorescence, higher = more signal
Torsin-1A (Homo sapiens) [18] = molecular target: Torsin-1A (Homo sapiens) (UniProt O14656); assay: torsin A mutant lysate binding on microarrays – cell lysate, small-molecule microarray, COS7 lysate, 635/667 nm fluorescence, primary screen (AID 1150); settings: COS7 hTOR1A mutant lysate, 635 nm fluorescence, higher = more signal;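 further: score pools 667 nm emission and signal to noise measuring lysate protein binding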
[19] = tested on: Sonic hedgehog protein (Shh); assay: Sonic hedgehog microarray binding compounds – biochemical, small-molecule microarray, 635/667 nm fluorescence, primary screen (AID 1151); settings: 635 nm fluorescence, higher = more signal;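 further: Shh protein binding to compounds spotted on small-molecule microarray slides; score combines spot fluorescence intensity with signal-to-noise across triplicate slides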

Sequence of Focal adhesion kinase 1 (Homo sapiens) (Q05397 whole entry, looked up): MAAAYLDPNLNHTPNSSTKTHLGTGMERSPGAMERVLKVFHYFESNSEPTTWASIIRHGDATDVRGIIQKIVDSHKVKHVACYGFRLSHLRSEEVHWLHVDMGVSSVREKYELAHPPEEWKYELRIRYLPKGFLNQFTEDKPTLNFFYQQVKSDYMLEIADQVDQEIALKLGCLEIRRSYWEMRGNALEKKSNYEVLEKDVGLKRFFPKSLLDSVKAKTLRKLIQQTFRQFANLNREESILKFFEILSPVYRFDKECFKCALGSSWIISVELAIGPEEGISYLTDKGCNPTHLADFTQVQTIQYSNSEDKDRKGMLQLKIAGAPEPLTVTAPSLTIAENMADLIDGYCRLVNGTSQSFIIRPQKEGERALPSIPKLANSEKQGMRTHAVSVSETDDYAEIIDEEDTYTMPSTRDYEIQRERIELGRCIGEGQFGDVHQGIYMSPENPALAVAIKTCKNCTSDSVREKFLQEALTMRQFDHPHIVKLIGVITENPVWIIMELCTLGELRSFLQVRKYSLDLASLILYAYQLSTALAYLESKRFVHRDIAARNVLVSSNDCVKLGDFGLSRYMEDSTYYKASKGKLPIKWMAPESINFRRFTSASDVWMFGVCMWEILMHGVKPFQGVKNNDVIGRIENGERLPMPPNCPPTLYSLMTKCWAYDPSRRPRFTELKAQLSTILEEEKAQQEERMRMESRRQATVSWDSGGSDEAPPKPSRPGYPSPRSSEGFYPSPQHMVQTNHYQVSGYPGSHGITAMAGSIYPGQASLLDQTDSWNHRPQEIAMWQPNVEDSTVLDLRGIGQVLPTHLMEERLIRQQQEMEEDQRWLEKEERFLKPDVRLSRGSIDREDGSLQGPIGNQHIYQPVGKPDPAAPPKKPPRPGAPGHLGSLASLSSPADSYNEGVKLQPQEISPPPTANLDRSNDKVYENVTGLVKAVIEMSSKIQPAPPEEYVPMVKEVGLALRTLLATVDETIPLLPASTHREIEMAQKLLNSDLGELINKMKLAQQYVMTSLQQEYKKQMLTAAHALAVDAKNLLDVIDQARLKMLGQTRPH
Sequence of Follistatin (Homo sapiens) (P19883 whole entry, looked up): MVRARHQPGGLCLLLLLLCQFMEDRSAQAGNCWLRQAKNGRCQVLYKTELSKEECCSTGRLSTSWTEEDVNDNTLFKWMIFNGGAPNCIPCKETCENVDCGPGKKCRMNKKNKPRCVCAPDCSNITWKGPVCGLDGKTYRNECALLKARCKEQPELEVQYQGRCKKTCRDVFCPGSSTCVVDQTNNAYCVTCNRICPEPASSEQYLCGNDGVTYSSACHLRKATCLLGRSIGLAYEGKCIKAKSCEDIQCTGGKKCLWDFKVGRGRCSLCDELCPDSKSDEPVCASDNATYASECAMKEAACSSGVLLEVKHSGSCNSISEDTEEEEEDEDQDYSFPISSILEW
Sequence of Fibroblast growth factor 2 (Homo sapiens) (P09038 whole entry, looked up): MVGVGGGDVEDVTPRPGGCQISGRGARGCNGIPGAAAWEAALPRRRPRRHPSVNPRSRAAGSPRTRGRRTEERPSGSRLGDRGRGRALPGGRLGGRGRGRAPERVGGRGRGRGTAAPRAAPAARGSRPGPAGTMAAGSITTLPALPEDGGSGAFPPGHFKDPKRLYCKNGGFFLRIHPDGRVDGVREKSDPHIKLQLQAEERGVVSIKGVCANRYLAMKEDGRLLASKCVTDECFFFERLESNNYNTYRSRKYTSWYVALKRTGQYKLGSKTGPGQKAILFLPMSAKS
Sequence of Torsin-1A (Homo sapiens) (O14656 whole entry, looked up): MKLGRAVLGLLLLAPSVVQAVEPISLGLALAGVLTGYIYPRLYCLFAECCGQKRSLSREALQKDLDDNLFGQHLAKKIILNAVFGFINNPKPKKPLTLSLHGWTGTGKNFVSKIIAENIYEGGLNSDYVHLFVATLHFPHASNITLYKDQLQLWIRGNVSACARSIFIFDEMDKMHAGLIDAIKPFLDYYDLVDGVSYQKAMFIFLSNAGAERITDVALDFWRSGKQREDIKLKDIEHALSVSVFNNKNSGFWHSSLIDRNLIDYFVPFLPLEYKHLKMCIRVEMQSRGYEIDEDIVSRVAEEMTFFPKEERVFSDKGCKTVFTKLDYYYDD
Sequence of Luciferin 4-monooxygenase (Photinus pyralis) (P08659 whole entry, looked up): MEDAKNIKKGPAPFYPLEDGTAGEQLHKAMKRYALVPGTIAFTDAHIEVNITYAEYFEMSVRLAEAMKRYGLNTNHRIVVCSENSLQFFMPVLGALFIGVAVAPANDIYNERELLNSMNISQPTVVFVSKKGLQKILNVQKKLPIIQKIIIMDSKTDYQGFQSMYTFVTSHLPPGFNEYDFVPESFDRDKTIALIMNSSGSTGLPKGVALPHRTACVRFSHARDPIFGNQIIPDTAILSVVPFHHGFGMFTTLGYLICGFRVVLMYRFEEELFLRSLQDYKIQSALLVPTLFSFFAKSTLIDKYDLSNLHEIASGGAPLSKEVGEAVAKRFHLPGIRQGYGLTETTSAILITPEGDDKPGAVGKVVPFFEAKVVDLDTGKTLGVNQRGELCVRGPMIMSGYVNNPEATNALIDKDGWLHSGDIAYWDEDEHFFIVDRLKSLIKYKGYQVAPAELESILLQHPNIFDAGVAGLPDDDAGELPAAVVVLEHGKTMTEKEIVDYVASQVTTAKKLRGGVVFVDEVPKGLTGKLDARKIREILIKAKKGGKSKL
Sequence of Streptavidin (Streptomyces avidinii) (P22629 whole entry, looked up): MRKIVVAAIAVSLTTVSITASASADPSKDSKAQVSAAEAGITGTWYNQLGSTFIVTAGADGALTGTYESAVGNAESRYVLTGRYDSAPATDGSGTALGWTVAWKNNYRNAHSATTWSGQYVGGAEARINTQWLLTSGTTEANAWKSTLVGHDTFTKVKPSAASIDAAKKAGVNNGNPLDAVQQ

SMILES | composite z-score [1] | composite z-score [2] | composite z-score [3] | composite z-score [4] | composite z-score [5] | composite z-score [6] | z-score [7] | composite z-score (Lefty1) | composite z-score [8] | z-score [9] | composite z-score [10] | z-score [11] | z-score [12] | z-score [13] | z-score [14] | composite z-score [15] | composite z-score [16] | composite z-score (Torsin-1A (Homo sapiens) [17]) | composite z-score (Torsin-1A (Homo sapiens) [18]) | composite z-score [19]
OCC1CC(c2ccccc2)=NO1 (stereo not given) | 0.702 | -0.0937 | -0.219 | -0.327 | 0.5 | 0.774 | 0.875 | -0.0193 | -0.239 | -1.4 (inactive) | 0.111 | 0.414 (inactive) | -0.0165 (inactive) | 0.312 (inactive) | -0.295 (inactive) | 2.47 | -0.0405 | 0.99 | 0.322 | 0.0003
Cn1cccc1C(O)C1C=CC2C(=O)NC(=O)C2N1Nc1ccc(Cl)cc1Cl (stereo not given) | 1.43 | 1.24 | 1.42 | 1.02 | 1.28 | 0.0937 | -0.13 | -0.207 | 1.15 | -1.4 (inactive) | 0.0792 | -0.316 (inactive) | -0.668 (inactive) | 0.812 (inactive) | 2.09 (inactive) | 1.37 | 0.374 | 0.887 | 1.05 | -0.269
CN(C)C(=O)[C@@]1(Cc2ccccc2CN=[N+]=[N-])N=C(c2ccc(OCCCO)cc2)O[C@H]1c1ccccc1CN=[N+]=[N-] | 2.33 | 1.21 | 0.419 | 0.856 | 0.652 | -0.025 | 1.43 | -0.483 | 1.12 | 0.184 (inactive) | 0.507 | -3.14 (inactive) | 0.427 (inactive) | 2.69 (inactive) | 0.517 (inactive) | 1.1 | 0.575 | 0.0276 | 0.767 | -0.304
C=C[C@@H](COC(C)=O)N(C(=O)OC(C)(C)C)S(=O)(=O)c1ccc(Br)cc1 | 1.5 | 0.966 | 0.233 | 0.741 | 1.53 | 1.89 | 0.307 | 1.65 | 1.1 | -0.149 (inactive) | 0.423 | -0.284 (inactive) | 1.01 (inactive) | 0.391 (inactive) | -0.739 (inactive) | 0.802 | -0.231 | 0.814 | 0.559 | 2.16
COC(=O)[C@@]1(Cc2ccc(F)cc2)[C@H]2c3cc(C(=O)N4CCCC4)n(CCN4CNCC4=O)c3C[C@H]2CN1C(=O)c1ccccc1 | 2.44 | 1.24 | 0.922 | 1 | -0.0189 | -0.841 | -1.6 | -0.0252 | 1.01 | 2.51 (inactive) | 0.289 | -1.11 (inactive) | -0.917 (inactive) | 0.39 (inactive) | -1.08 (inactive) | 1.04 | 0.179 | 1.51 | 1.77 | -0.164
[N-]=[N+]=NCc1ccccc1[C@H]1OC(c2ccc(OCCCO)cc2)=N[C@@]1(CCS(=O)(=O)c1ccccc1)C(=O)NCC(O)CO (stereo not given in full) | 2.5 | 1.26 | 1.33 | 1.01 | 1.36 | 0.877 | -1.22 | -0.385 | 0.983 | -0.986 (inactive) | 0.914 | -0.119 (inactive) | -1.53 (inactive) | 1.99 (inactive) | -0.75 (inactive) | 1.2 | 0.257 | 0.662 | 1.41 | -0.276
CN(C)CCCNC(=O)[C@@]1(c2ccc([N+](=O)[O-])cc2)CC(=O)N(CC23CC4CC(CC(C4)C2)C3)[C@@H]1c1ccc(CO)cc1I | 1.46 | 1.21 | -0.0381 | 0.846 | 1.35 | 1.34 | -2.32 | 1.5 | 0.674 | -1.46 (inactive) | 0.607 | -5.93 (inactive) | -0.263 (inactive) | 0.468 (inactive) | 0.372 (inactive) | 0.164 | 0.206 | 0.835 | 0.996 | 1.96
Cc1ccc(S[C@]2(C(=O)NCCCN(C)C)CC(=O)N(C3CCCCC3)[C@@H]2c2ccc(CO)cc2)cc1 | -0.693 | -0.612 | 0.116 | -1.43 | -0.24 | -0.852 | 1.28 | -0.562 | 0.165 | 0.437 (inactive) | -0.178 | -1.19 (inactive) | -0.903 (inactive) | 0.0279 (inactive) | 1.46 (inactive) | -0.677 | -0.0375 | -1.74 | -1.11 | -0.728
C=C(COC)/C(=C/C[C@H](OC(=O)c1ccncc1)c1ccccc1OCCO)c1cnc2ccccc2c1 | 0.717 | 1.23 | 0.241 | 1.01 | 1.4 | 1.35 | 0.662 | 1.5 | 1.04 | -0.212 (inactive) | 0.488 | -0.854 (inactive) | -1.13 (inactive) | 3.24 (inactive) | 1.42 (inactive) | 0.294 | 0.156 | 1.57 | 1.42 | 2.22

From PubChem BioAssay
